An excerpt weighted towards active compounds, which were near 11% of everything screened.
G9a inh – blocks human histone lysine methyltransferase G9a | Q96KQ7 | G9a H3K9 monomethylation, AlphaScreen, 2 h | Potency, µM (highest dose often 102 µM), for inactives: at the top dose activity, negative = inhibition, actives largely listed as inhibitors | 8.8% of 350,000 active | AID 504332; note: % is set by controls: 0 for no effect and ±100 for the full control effect; nearly all actives have a fitted effect of over 75% in size
Target sequence (Q96KQ7 913-1193 limits assumed): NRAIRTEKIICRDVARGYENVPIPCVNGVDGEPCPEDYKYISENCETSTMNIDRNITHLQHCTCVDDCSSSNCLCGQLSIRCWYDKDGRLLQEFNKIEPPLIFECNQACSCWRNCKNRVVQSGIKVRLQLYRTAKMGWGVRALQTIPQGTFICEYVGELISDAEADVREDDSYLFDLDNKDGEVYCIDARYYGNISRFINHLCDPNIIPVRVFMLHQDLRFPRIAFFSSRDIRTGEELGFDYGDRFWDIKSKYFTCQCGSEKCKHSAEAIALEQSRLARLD
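Signal arises when biotinylated H3K9 peptide, once monomethylated, bridges streptavidin donor and antibody-captured acceptor beads. Enzyme at 20 nM was preincubated 15 min with test compounds; peptide 500 nM and SAM 20 uM then reacted for 2 h.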
JMJD2A Tudor – JMJD2A Tudor domain (human) inhibition | AlphaScreen JMJD2A-Tudor / H3K4me3 peptide binding | Potency, µM (series often up to 114 µM), for the others: top-dose activity change, negative = inhibition, actives largely listed as inhibitors | AID 504339 | 4.4% of 390,000 active; note: % is set by controls: 0 for no effect and ±100 for the full control effect; nearly all actives have a fitted effect of over 50% in size
BAZ2B block – BAZ2B (human) inhibition | Q9UIF8 | AlphaScreen BAZ2B-H3K14Ac peptide displacement | Potency, µM (doses to about 114 µM), for inactives: top-dose activity change, negative = inhibition, usual class: inhibitors | 4.4% of 360,000 active; note: % is set by controls: 0 for no effect and ±100 for the full control effect; nearly all actives have a fitted effect of over 60% in size
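Multi-concentration screen (max 110 uM) measuring displacement of acetylated histone H3 peptide from BAZ2B by AlphaScreen, using 50 nM protein, 50 nM peptide and 10 ug/mL streptavidin donor plus Ni-chelate acceptor beads.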
L3MBTL1 block – blocks human L3MBTL1; Q9Y468; AlphaScreen L3MBTL1–H3K9me1 peptide binding; Potency, µM (titrated, usually from 57.1 µM), inactives show at the highest dose activity, negative = inhibition, hits mostly inhibitors; 0.66% of 230,000 active; AID 485360; note: % is set by controls: 0 for no effect and ±100 for the full control effect; nearly all actives have a fitted effect of over 60% in size
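First, the protein-peptide complex forms for 30 min at room temperature (L3MBTL1 50 nM, biotinylated H3K9me1 peptide 75 nM). Next, compounds are pin-transferred and incubated 30 min. Finally, AlphaScreen beads are added and read after 30 min.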
HP1b chromo inh – blocks HP1-beta chromodomain binding to methylated histone tails; AID 540317; Potency, µM (series often up to 114 µM), inactives show at the top dose activity change, negative = inhibition, most hits filed as inhibitors; AlphaScreen HP1-beta / biotin-H3K9me3 peptide binding; P83916; 0.56% of 390,000 active; note: nearly all actives have a fitted effect of over 70% in size
Target sequence (P83916 whole entry, looked up): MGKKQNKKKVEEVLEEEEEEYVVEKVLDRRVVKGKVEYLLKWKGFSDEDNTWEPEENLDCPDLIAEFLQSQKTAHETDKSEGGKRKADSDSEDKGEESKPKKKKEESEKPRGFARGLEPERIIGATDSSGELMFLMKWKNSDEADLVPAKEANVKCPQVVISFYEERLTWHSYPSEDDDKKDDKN
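HP1-beta protein (50 nM final) preincubated 30 min at room temperature with biotinylated H3(1-18)K9me3 peptide (50 nM) in PBS pH 7.4, 0.01% Tween-20, then compound added for 30 min. AlphaScreen streptavidin donor/nickel chelate acceptor beads (10 ug/mL final), 30 min dark, luminescence read.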
Starred values were filed as active, the others as inactive; ? = inconclusive; / = no result given; [ ] = dose if it differs, or a comment. Calls come from the whole dose curve; as a rule, active = well fitted inhibition curve with a large enough effect; inconclusive = small, poorly fitted or top-dose-only effect; inactive = no such curve, though single readings can be large or run the other way. Potency is the fitted concentration of half-maximal effect.

SMILES	G9a inh	JMJD2A Tudor	BAZ2B block	L3MBTL1 block	HP1b chromo inh
Cc1cc(NC(=O)Cc2ccccc2)cc(-c2nc3ccccc3o2)c1O	10.0%[59 µM]	-10.4%	-14.5%	/	30.1%
CC1=NN(c2cccc(C(=O)O)c2)C(=O)/C1=C\C=C/c1ccccc1	39.8µM*	?	?	/	?
COc1ccc(Nc2nc(S(=O)(=O)c3ccc(C)cc3)c(Cl)s2)cc1	44.7µM*	?	-31.7%	-0.4%	-3.6%
O=C(NCCCn1ccnc1)c1cccc(S(=O)(=O)Nc2ccc(F)cc2)c1	-4.8%	-28.1%	-0.7%	2.8%	20.2%
CCOC(=O)CC(NC(=O)c1cc2cc(Br)cc(OC)c2oc1=O)c1ccc(OC)cc1 (stereo not drawn)	4.8%[59 µM]	-13.1%	-11.5%	/	20.8%
Cc1ccc(S(=O)(=O)c2nc(Nc3ccccc3)sc2Cl)cc1	?	?	-3.6%	-2.3%	-19.1%
COc1ccc(C(F)(F)F)cc1NC(=O)C(OC(=O)CNC(=O)c1ccccc1)c1ccccc1 (stereo not drawn)	/	-24.7%	/	/	/
Cc1ccc(C2NCCS2)cc1 (stereo not drawn)	44.7µM*	-11.6%	-0.1%	/	27.9%
Cc1cc(C)cc(NC(=O)c2nccnc2C(=O)O)c1	25.1µM*	79.4µM*	?	/	6.4%
CCCCn1c(SCC(=O)N2CCC(C)CC2)nc2ccsc2c1=O	1.1%	-1.5%	-0.2%	9.1%	39.0%
O=C(CCCN1C(=O)/C(=C/c2ccccc2Cl)SC1=S)Nc1ccccn1	12.6µM*	17.8µM*	?	?	?
O=C(NCCc1ccccc1Cl)c1ccc(Cn2c(=O)c3cccn3c3cccnc32)cc1	?	?	?	/	15.1%
O=C(Nc1ccccn1)c1ccco1	18.2%	-7.6%	-0.8%	1.1%	42.6%
CC1(C)CC(NS(=O)(=O)OCC(Cl)(Cl)Cl)c2cc(C#N)ccc2O1 (stereo not drawn)	-1.0%	31.6µM*	0.1%	8.4%	22.4%
CC(C)NCc1cccc([N+](=O)[O-])c1	2.51µM*	20µM*	56.2µM*	-2.1%	?
Cc1nn(-c2ccccc2Cl)c(Cl)c1/C=N/Nc1cccc(C(=O)O)c1	8.91µM*	-31.2%	?	?	-9.9%
COc1cc(/C=C2\C(=O)ON=C2c2ccccc2)cc(Br)c1O	35.5µM*	25.1µM*	39.8µM*	/	28.2µM*
COC(=O)[C@@]1(Cc2ccc(F)cc2)[C@H]2c3cc(C(=O)N4CCCC4)n(CCc4ccc(O)c(O)c4)c3C[C@H]2CN1C(=O)c1ccccc1	7.08µM*	/	39.8µM*	-25.8%	/
OCCCc1nc2n(n1)C(c1ccccc1)C=C(c1ccccc1)N2 (stereo not drawn)	39.8µM*	-16.3%	-4.9%	/	60.3%
O=C(COc1ccccc1)N=C1SC2CS(=O)(=O)CC2N1c1ccccc1 (stereo not drawn)	5.7%	-8.1%	-1.4%[57.1 µM]	/	63.2%
COc1cc(C(=O)O)ccc1OCc1ccncc1	44.7µM*	1.0%	-19.5%	-10.7%	31.3%
CCCn1c2ccccc2c2cnn(CC(=O)N(Cc3ccccc3)C(C)C)c(=O)c21	-8.6%[59 µM]	-14.9%	-13.5%	/	23.1%
Oc1ccc(/C=N/Nc2cccc3cccnc23)c(O)c1	5.62µM*	?	-10.0%	?	-10.9%
O=C(Nc1nc(N2C(=O)c3ccccc3C2=O)n(-c2ccccc2)n1)c1ccccc1	-11.8%	?	?	38.3%	32.1%
O=[N+]([O-])c1ccccc1Nc1ccccc1[N+](=O)[O-]	/	-19.4%	/	/	21.5%
SMILES	G9a inh	JMJD2A Tudor	BAZ2B block	L3MBTL1 block	HP1b chromo inh
O=C(O)CCSCC(=O)c1ccc2c(c1)OCCO2	31.6µM*	?	3.3%	3.1%	73.2%
CSc1ccc(C(=S)N2CCCCCC2)cc1	31.6µM*	-18.0%	-9.8%	-4.0%	42.0%
C(=C\c1ccccc1)/C=N/N1CCN(Cc2ccccc2)CC1	44.7µM*	50.1µM*	35.5µM*	-15.8%	?
Cc1ccc(/C=C/C(=O)N2CCN(Cc3ccccc3)CC2)o1	3.98µM*	-23.9%	?	-8.9%	-19.1%
N#Cc1cccc(NC(=O)C2CCN(c3cnccn3)CC2)c1	-5.2%[59 µM]	-14.6%	5.3%	/	34.6%
Cc1cc(C)cc(NS(=O)(=O)c2ccc(-c3cc(C)no3)cc2)c1	?	-1.7%	-12.8%	/	54.4%

Screening data from PubChem.
